# In PubChem BioAssay AID1159580 (chemical genetic matrix, 2015):
# Screen size: about 5,500 compounds; about 2,000 (36%) were called active. Another 18% or so got no clear call; they are omitted. The list shows a part of the results. A number with no mark means an inactive call. Rule as the data show it: active = normalized growth mostly below about 0.91 (no sharp cut-off); inconclusive = no clear call, values can overlap the other calls; inactive = mostly above about 0.92.
# Assay: chemical genetic growth profiling, strain panel (AID 1159580);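 also: tested at 20 µM; growth read once vehicle control cultures reached saturation at 30 °C; 1 = growth at the plate median or of vehicle wells; lower values mean less growth of the strain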
# Settings: S. cerevisiae deletion strains, growth OD
# [1] = locus YAR019C, strain CDC15, hits give low values
# [2] = locus YBL105C, strain PKC1, hits give low values
# [3] = locus YBR135W, strain CKS1, hits give low values
# [4] = locus YBR136W, strain MEC1, hits give low values
# [5] = locus YBR160W, strain CDC28, hits give low values
# [6] = locus YDL017W, strain CDC7, hits give low values
# [7] = locus YDL028C, strain MPS1, hits give low values
# [8] = locus YDL101C, strain DUN1, hits give low values
# [9] = locus YDL108W, strain KIN28, hits give low values
# [10] = locus YDL132W, strain cdc53, hits give low values
# [11] = locus YDL214C, strain PRR2, hits give low values
# [12] = locus YDR052C, strain DBF4, hits give low values
# [13] = locus YDR054C, strain cdc34, hits give low values
# [14] = locus YDR226W, strain ADK1, hits give low values
# [15] = locus YDR477W, strain SNF1, hits give low values
# [16] = locus YER123W, strain YCK3, hits give low values
# [17] = locus YER133W, strain GLC7, hits give low values
# [18] = locus YFL009W, strain cdc4, hits give low values
# [19] = locus YFL029C, strain CAK1, hits give low values
# [20] = locus YFR003C, strain YPI1, hits give low values
# [21] = locus YFR019W, strain FAB1, hits give low values
# [22] = locus YFR028C, strain CDC14, hits give low values
# [23] = locus YGR040W, strain KSS1, hits give low values
# [24] = locus YGR052W, strain FMP48, hits give low values
# [25] = locus YGR092W, strain DBF2, hits give low values
# [26] = locus YHR030C, strain SLT2, hits give low values
# [27] = locus YHR079C, strain IRE1, hits give low values
# [28] = locus YHR082C, strain KSP1, hits give low values
# [29] = locus YHR205W, strain SCH9, hits give low values
# [30] = locus YIL147C, strain SLN1, hits give low values
# [31] = locus YJL095W, strain BCK1, hits give low values
# [32] = locus YJL128C, strain PBS2, hits give low values
# [33] = locus YJL157C, strain FAR1, hits give low values
# [34] = locus YJR016C, strain ILV3, hits give low values
# [35] = locus YJR066W, strain TOR1 (second series), hits give low values
# [36] = locus YJR066W, strain TOR1, hits give low values
# [37] = locus YKL048C, strain ELM1, hits give low values
# [38] = locus YKL067W, strain YNK1, hits give low values
# [39] = locus YKL101W, strain HSL1, hits give low values
# [40] = locus YKL193C, strain SDS22, hits give low values
# [41] = locus YKL203C, strain TOR2, hits give low values
# [42] = locus YLR113W, strain HOG1, hits give low values
# [43] = locus YLR133W, strain CKI1, hits give low values
# [44] = locus YLR403W, strain SFP1, hits give low values
# [45] = locus YML070W, strain DAK1, hits give low values
# [46] = locus YMR001C, strain CDC5, hits give low values
# [47] = locus YMR205C, strain PFK2 (second series), hits give low values
# [48] = locus YMR277W, strain FCP1, hits give low values
# [49] = locus YNL006W, strain LST8, hits give low values
# [50] = locus YNL020C, strain ARK1, hits give low values
# [51] = locus YNL161W, strain CBK1, hits give low values
# [52] = locus YNL183C, strain NPR1, hits give low values
# [53] = locus YNL207W, strain RIO2, hits give low values
# [54] = locus YNL222W, strain SSU72, hits give low values
# [55] = locus YNL307C, strain MCK1 (second series), hits give low values
# [56] = locus YOL078W, strain AVO1, hits give low values
# [57] = locus YOL136C, strain PFK27, hits give low values
# [58] = locus YOR061W, strain CKA2, hits give low values
# [59] = locus YOR119C, strain RIO1, hits give low values
# [60] = locus YOR231W, strain MKK1, hits give low values
# [61] = locus YOR329C, strain SCD5, hits give low values
# [62] = locus YPL031C, strain PHO85, hits give low values
# [63] = locus YPL153C, strain RAD53, hits give low values
# [64] = locus YPL204W, strain HRR25, hits give low values
# [65] = locus YPL209C, strain IPL1, hits give low values
# [66] = locus YPL256C, strain CLN2, hits give low values
# [67] = locus YPR025C, strain CCL1, hits give low values
# [68] = locus YPR106W, strain ISR1, hits give low values
# [69] = locus YPR111W, strain DBF20, hits give low values
# [70] = strain NNK1, hits give low values
# [71] = strain TSCII, hits give low values
compound,measurement,setting,value
Cc1nc(C(F)(F)F)c(C(=O)O/N=C(/N)c2ccc(Cl)cc2)s1,normalized growth,[1],0.98
same,normalized growth,[2],0.975
same,normalized growth,[3],0.98
same,normalized growth,[4],0.968
same,normalized growth,[5],0.983
same,normalized growth,[6],0.988
same,normalized growth,[7],0.974
same,normalized growth,[8],0.994
same,normalized growth,[9],0.98
same,normalized growth,[10],0.997
same,normalized growth,[11],0.967
same,normalized growth,[12],0.988
same,normalized growth,[13],1
same,normalized growth,[14],0.991
same,normalized growth,[15],0.942
same,normalized growth,[16],0.92
same,normalized growth,[17],0.942
same,normalized growth,[18],0.974
same,normalized growth,[19],0.983
same,normalized growth,[20],0.982
same,normalized growth,[21],0.938
same,normalized growth,[22],0.98
same,normalized growth,[23],0.941
same,normalized growth,[24],0.952
same,normalized growth,[25],0.933
same,normalized growth,[26],0.999
same,normalized growth,[27],0.83
same,normalized growth,[28],1.14
same,normalized growth,[29],0.921
same,normalized growth,[30],0.978
same,normalized growth,[31],0.818
same,normalized growth,[32],0.978
same,normalized growth,[33],0.952
same,normalized growth,[34],0.984
same,normalized growth,[35],0.926
same,normalized growth,[36],1.06
same,normalized growth,[37],1
same,normalized growth,[38],0.974
same,normalized growth,[39],0.983
same,normalized growth,[40],0.954
same,normalized growth,[41],1.03
same,normalized growth,[42],0.79 (active)
same,normalized growth,[43],0.948
same,normalized growth,[44],0.905
same,normalized growth,[45],0.939
same,normalized growth,[46],0.973
same,normalized growth,[47],0.941
same,normalized growth,[48],0.974
same,normalized growth,[49],0.985
same,normalized growth,[50],0.945
same,normalized growth,[51],0.984
same,normalized growth,[52],0.876
same,normalized growth,[53],0.972
same,normalized growth,[54],0.977
same,normalized growth,[55],0.963
same,normalized growth,[56],0.97
same,normalized growth,[57],0.946
same,normalized growth,[58],0.948
same,normalized growth,[59],0.983
same,normalized growth,[60],0.831
same,normalized growth,[61],0.974
same,normalized growth,[62],0.947
same,normalized growth,[63],0.937
same,normalized growth,[64],0.921
same,normalized growth,[65],0.982
same,normalized growth,[66],0.795 (active)
same,normalized growth,[67],0.993
same,normalized growth,[68],0.987
same,normalized growth,[69],0.976
same,normalized growth,[70],0.995
same,normalized growth,[71],0.974
CCCC1c2ccsc2CCN1C(=S)Nc1ccc(Cl)cc1Cl (configuration not stated),normalized growth,[1],0.969
same,normalized growth,[2],0.971
same,normalized growth,[3],0.983
same,normalized growth,[4],0.972
same,normalized growth,[5],0.984
same,normalized growth,[6],0.973
same,normalized growth,[7],0.971
same,normalized growth,[8],0.984
same,normalized growth,[9],0.987
same,normalized growth,[10],0.98
same,normalized growth,[11],0.984
same,normalized growth,[12],0.981
same,normalized growth,[13],0.962
same,normalized growth,[14],0.968
same,normalized growth,[15],0.974
same,normalized growth,[16],0.952
same,normalized growth,[17],0.968
same,normalized growth,[18],0.971
same,normalized growth,[19],0.967
same,normalized growth,[20],0.975
same,normalized growth,[21],0.986
same,normalized growth,[22],0.963
same,normalized growth,[23],0.959
same,normalized growth,[24],1
same,normalized growth,[25],0.946
same,normalized growth,[26],0.922
same,normalized growth,[27],0.975
same,normalized growth,[28],0.987
same,normalized growth,[29],0.878
same,normalized growth,[30],0.973
same,normalized growth,[31],0.961
same,normalized growth,[32],0.946
same,normalized growth,[33],0.981
same,normalized growth,[34],0.972
same,normalized growth,[35],0.946
same,normalized growth,[36],0.981
same,normalized growth,[37],0.975
same,normalized growth,[38],0.97
same,normalized growth,[39],0.964
same,normalized growth,[40],0.969
same,normalized growth,[41],1.02
same,normalized growth,[42],0.897
same,normalized growth,[43],0.974
same,normalized growth,[44],0.931
same,normalized growth,[45],0.944
same,normalized growth,[46],0.977
same,normalized growth,[47],0.968
same,normalized growth,[48],0.977
same,normalized growth,[49],0.991
same,normalized growth,[50],0.986
same,normalized growth,[51],0.98
same,normalized growth,[52],0.966
same,normalized growth,[53],0.97
same,normalized growth,[54],0.976
same,normalized growth,[55],0.973
same,normalized growth,[56],0.974
same,normalized growth,[57],0.958
same,normalized growth,[58],0.964
same,normalized growth,[59],1.02
same,normalized growth,[60],0.978
same,normalized growth,[61],0.974
same,normalized growth,[62],0.966
same,normalized growth,[63],0.971
same,normalized growth,[64],0.985
same,normalized growth,[65],0.974
same,normalized growth,[66],0.932
same,normalized growth,[67],0.983
same,normalized growth,[68],0.973
same,normalized growth,[69],0.959
same,normalized growth,[70],0.965
same,normalized growth,[71],0.959
